Measurements taken from PubChem BioAssay (NCI).
About 83,000 compounds went through this panel and 20% of them were active in at least one assay; those are over-represented in the sample as a whole.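 Note: values are percent growth. 100 is the growth of untreated cells, values between 100 and 0 indicate rising inhibition; between -100 and 0 indicates cell death.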 Values without a mark were called inactive. Active and inactive are the calls of the source. How the source made its calls: active means growth percent below 10; inactive means the rest.

Experiments:
Experiment in all cases: NCI-60 one-dose screen, 48 h (100 = growth as untreated, 0 = no growth, -100 = all killed)
Conditions in all cases: 10 µM unless noted
OVCAR-8 ovarian = test system: OVCAR-8 ovarian
OVCAR-5 ovarian = test system: OVCAR-5 ovarian
OVCAR-4 ovarian = test system: OVCAR-4 ovarian
SK-OV-3 ovarian = test system: SK-OV-3 ovarian
IGROV1 ovarian = test system: IGROV1 ovarian
OVCAR-3 ovarian = test system: OVCAR-3 ovarian
HS 578T breast = test system: HS 578T breast
T-47D breast = test system: T-47D breast
NCI/ADR-RES ovarian = test system: NCI/ADR-RES ovarian

SMILES	growth (OVCAR-8 ovarian)	growth (OVCAR-5 ovarian)	growth (OVCAR-4 ovarian)	growth (SK-OV-3 ovarian)	growth (IGROV1 ovarian)	growth (OVCAR-3 ovarian)	growth (HS 578T breast)	growth (T-47D breast)	growth (NCI/ADR-RES ovarian)
O=[N+]([O-])c1ccc(Oc2cccc(C(F)(F)F)c2)c([N+](=O)[O-])c1	12.7%	68.1%	98.2%	44.5%	12.3%	44.9%	105%	48%	
N#CCNc1ccccc1N	93.1%	109%	97.2%	84.5%	89.3%	101%	91.8%	59.9%	95.5%
COc1cc(C(=O)/C=C/c2cccnc2Nc2ccccc2)cc(OC)c1OC	-31.3% (active)	-71.2% (active)	-92.4% (active)	-3.48% (active)	-38.2% (active)	-98.5% (active)	24.2%	-39.8% (active)	13.4%
C[N+]1(CCc2ccccc2)CCC(CCC2CC[N+](C)(CCc3ccccc3)CC2)CC1 (stereo not drawn)	97%	104%	103%	107%	105%	107%	103%	102%	105%
O=C(CSc1nc2c(n1Nc1ccccc1)-c1ccccc1SC2)Nc1nc(-c2ccc(Cl)cc2)cs1	57.3%	93.6%	8.37% (active)	82.9%	86%	65.7%	23.4%	66.8%	66%
N#Cc1c(N)[nH]c(S)c1C#N	101%	99.7%	109%	100%	107%	120%	104%	89.3%	116%
COc1cccc(/C=C2\COc3ccc(O)c(O)c3C2=O)c1OC	18.3%	2.35% (active)	35.3%	54.8%	-39.9% (active)	-18.1% (active)	17.3%	4.89% (active)	16.9%
Clc1ccc(CCC(Cn2ccnc2)Sc2c(Cl)cccc2Cl)cc1 (stereo not drawn)	63.8%	68%	60.4%	91.1%	59%	59.4%	90.8%	39.5%	28.2%
CCCCCCCC/C=C\CCCCCCCCOc1ccccc1CC(=O)NCC[N+]1(C)CCCC1	80.9%	62.1%	86.8%	89.6%	10.9%	91.8%	86.9%	90.5%	110%
COc1cc(C2CC(c3ccc(C)cc3)=NN2C(C)=O)ccc1Oc1ccnc2cc(Cl)ccc12 (stereo not drawn)	63.1%	92%	-15.8% (active)	13.5%	81.2%	29.1%	7.55% (active)	62.2%	54.6%
COc1ccc2[nH]cc(/C=C3/C(=O)Nc4ccc(Cl)cc43)c2c1	52%	78.1%	51.5%	22.5%	54.4%	18.1%	31.9%	61.9%	49.6%
O=C(Nc1cccc(C(F)(F)F)c1)Nc1ccc(OCc2nnc(-c3ccc(Cl)cc3)o2)c(F)c1	58.2%	75.9%	75%	79.5%	90%	85.8%	91.7%	61.6%	73.1%
CC(C)[C@H]1CC[C@H]2[C@@H](CC[C@H]3[C@](C)(CN)CCC[C@]23C)C1	97.9%	74.7%	67.6%	111%	92.6%	22.7%	94.6%	64%	89.5%
CC/C(=C\c1ccc(N(C)C)cc1)c1nc2ccccc2c(=O)[nH]1	106%	92.9%	95.8%	109%	66.4%	116%	328%	79.2%	98.3%
CN1CCN(Cc2ccc(NC(=O)c3[nH]ncc3Nc3ccnc4ccnn34)cc2)CC1	61.8%	94%	62.1%	29.1%	58.3%	53.7%	63%	63.2%	107%
COc1ccc(/C=C2\COc3ccc(O)c(O)c3C2=O)cc1OC	8.42% (active)	-16.6% (active)	30.1%	40.2%	-33.4% (active)	-16.7% (active)	17.8%	-5.4% (active)	2.76% (active)
Oc1ccc(-c2nn(-c3ccccc3)cc2-c2nc3ccccc3s2)cc1	93.5%	108%	86.2%	99%	80.9%	85.3%	92.4%	53%	81.1%
O=C1OCCCCCCCCCC#Cc2ccccc21	105%	99%	91.3%	97.3%	72.1%	122%	108%	80.1%	99.7%
CCCCCCCC/C=C/CCCCCCCC1=NC(C)(C)CN1CC(C)O (stereo not drawn)	38.8%	83.8%	61.7%	88.5%	-15.1% (active)	31%	3.01% (active)	28.6%	73.4%
CC1=C(C(=O)Nc2ccccc2)C(c2ccc3c(c2)OCCO3)NC(=O)N1 (stereo not drawn)	102%	102%	106%	101%	104%	106%	101%	101%	101%

SMILES	growth (OVCAR-8 ovarian)	growth (OVCAR-5 ovarian)	growth (OVCAR-4 ovarian)	growth (SK-OV-3 ovarian)	growth (IGROV1 ovarian)	growth (OVCAR-3 ovarian)	growth (HS 578T breast)	growth (T-47D breast)	growth (NCI/ADR-RES ovarian)
O=c1[nH]c(Cl)nc2c1cnn2-c1ccccc1	106%	97.2%	82.6%	110%	108%	93.4%	93.4%	98.4%	96.3%
CC/C=C\C=C/C(=O)N/C=C/CC1Cc2cccc(O)c2C(=O)O1 (stereo not drawn)	90.5%	91%	80.2%	63.9%	79.1%	86%	50.7%	67.2%	57.2%
Clc1ccccc1[C@@H]1C[C@@H]2Cc3cc(Br)c4ccccc4c3N1O2	61.1%	70.9%	49.9%	38.5%	48.7%	-8.24% (active)	28.4%	65.3%	15.4%
O=C(Nc1ccc(Cl)cc1Cl)Nc1ccc(-c2cccnc2)cc1N1CCC(CO)CC1	32.8%	48.5%	53.2%	4.28% (active)	34.8%	24.9%	36.4%	17.5%	30.7%
COc1cc(/C=C/C(=O)c2ccc(F)cc2)ccc1OCCCCCOc1cc2c(cc1OC)C(=O)N1CCCC1C=N2 (stereo not drawn)	4.8% (active)	-5.07% (active)	-37.5% (active)	-4.32% (active)	-66.5% (active)	-8.63% (active)	-24.8% (active)	-4.98% (active)	8.85% (active)
CC[C@@H]1OC(=O)[C@H](C)[C@@H](O[C@H]2C[C@@](C)(OC)[C@@H](O)[C@H](C)O2)[C@H](C)[C@@H](O[C@@H]2O[C@H](C)C[C@H](N(C)C)[C@H]2O)[C@](C)(O)C[C@@H](C)[C@@H]2N[C@@H](COCCOC)O[C@H]([C@H]2C)[C@]1(C)O	102%	105%	106%	109%	108%	124%	115%	105%	
COc1ccc(/C=C2\NC(=S)NC2=O)cc1	104%	95.2%	117%	83.8%	96%	107%		86.3%	115%
Cn1cc(-c2csc(-c3cn(C)c4ncccc34)n2)c2cccnc21	93.7%	90.2%	100%	123%	111%	112%		101%	91.1%
O=C(/C=C/c1ccccc1)CC(c1ccccc1)N1CCOCC1 (stereo not drawn)	85.1%	98.7%	105%	98.4%	91.8%	78.9%		81.3%	104%
CC(=O)Oc1ccc(C23c4ccccc4C2(OC(C)=O)c2cc(OC(C)=O)ccc23)cc1 (stereo not drawn)	49.6%	86%	92.3%	110%	91.9%	78.2%		38.9%	39.3%
COc1cc2cn3c4ccc(O)cc4nc(N)c3c2cc1OC	29.6%	45.3%	38.7%	27.2%	33.9%	1.25% (active)		12.5%	42.4%
CN1COc2ccc3ccccc3c2C1	93%	77%	91.7%	103%	86.3%	98.9%		88.2%	
CC12CCC3C(CCC4CC(=O)/C(=C\O)CC43C)C1CCC(=O)O2 (stereo not drawn)	101%	95.7%	112%	128%	95.1%	114%		117%	96.1%
OC(Cc1cccnc1)c1ccccc1 (stereo not drawn)	96.5%	92.8%	107%	112%	114%		112%	112%	107%
O=C(CSCC(=O)N/N=C/c1ccccc1O)N/N=C\c1ccccc1O	28.3%	56.2%	27.5%	27.8%	18.9%	34.5%		35.5%	26.1%
CN(C)CCCN1c2nc3ccccc3cc2Sc2cc3ccccc3nc21	-67% (active)	-58.5% (active)	18.9%	-35.3% (active)		-81.4% (active)	2.82% (active)	-71.9% (active)	-23.1% (active)
Cn1cnc([N+](=O)[O-])c1S(=O)(=O)Oc1ccc(Cl)cc1	76.6%	102%	102%	104%	69.8%	-60.3% (active)		-31.1% (active)	95.8%
c1ccc(-n2nnnc2-c2cccc3ccccc23)cc1	30.5%	35.5%	59.6%	5.6% (active)	31.4%	-26.8% (active)		31.8%	-12.6% (active)
CC(C)C/C(=N\NC(=O)c1ccncc1)c1cc(Cl)ccc1O	11.7%	37.3%	14.5%	24.5%	9.3% (active)	11.1%		25.1%	5.17% (active)
CC(=O)n1c2ccccc2c2ccccc21	100%	89.3%	105%	122%	101%	114%		105%	100%

SMILES	growth (OVCAR-8 ovarian)	growth (OVCAR-5 ovarian)	growth (OVCAR-4 ovarian)	growth (SK-OV-3 ovarian)	growth (IGROV1 ovarian)	growth (OVCAR-3 ovarian)	growth (HS 578T breast)	growth (T-47D breast)	growth (NCI/ADR-RES ovarian)
c1cnc2ccc3ncccc3c2c1	95.4%	164%	110%	106%		103%	109%	116%	128%
CCOC(=O)C1=NN(c2ccc(Cl)cc2)C2C3N(c4ccc(Cl)cc4)N=C(C(=O)OCC)N3c3ccccc3N12 (stereo not drawn)	101%	101%	92.4%	115%	76.7%		120%	102%	101%
CCOC(=O)c1ccccc1OC(=O)NNc1ccccc1	71.3%	83.7%	63.6%	93.7%	60.4%	77.7%		57.3%	58.1%
Clc1ccc(-n2cnc3c(Cl)ncnc32)cc1Cl	88%	82.5%	103%	99.8%	54.6%	98.9%		82.2%	107%
Nc1ccccc1-c1ccc([N+](=O)[O-])cc1	75.3%	75%	63.2%	90.6%	56.2%	71.7%		38.6%	
COc1cccc(CCC2C(=O)CCCC2=O)c1	116%	103%	124%	102%	111%	99.9%		97.4%	110%
NC(=Nc1ccccc1)SCCCCSC(N)=Nc1ccccc1	83.7%	83.3%	77.3%	108%	75.3%	72%		62.2%	66.3%
O=C(N1CCC(CN=c2cc3n(-c4ccc(Cl)cc4)c4ccccc4nc-3cc2Nc2ccc(Cl)cc2)CC1)N1CC1	-67.4% (active)	-78.3% (active)	-74.6% (active)	-63.7% (active)	-92.3% (active)		-56.4% (active)	-46.8% (active)	-45.5% (active)
CC(=O)NC1(C(=O)O)CCCC1	99.8%	158%	112%	118%		112%	122%	128%	
Cc1c(C)c(N2C(=O)C=CC2=O)c(C)c(C)c1N1C(=O)C=CC1=O	96.1%	91%	104%	114%	83.6%	45.1%		113%	96.4%
CC/C(=C\c1ccc(N(C)C)cc1)c1ccncc1	54.7%	74%	69.5%	74.6%	49.7%	42.3%		40%	8.26% (active)
CC(O)c1nc2c(c(=O)n(C)c(=O)n2C)n1C (stereo not drawn)	105%	104%	104%	102%		108%	118%	97.6%	113%
Cc1ccc(C=C2C(Cl)=C(Cl)C(Cl)=C2Cl)cc1	-42.9% (active)	-80.7% (active)	-35.3% (active)	-38.5% (active)		-85.1% (active)	-9.6% (active)	-44.6% (active)	-3% (active)
CCCCCCCC1(C)NC(=O)NC1=O (stereo not drawn)	104%	163%	105%	114%		115%	114%	123%	138%
COc1ccc(C(=O)COc2cccc(/C=C3\Oc4ccc5ccccc5c4C3=O)c2)cc1	70.1%	103%	94.9%	99.5%		72.4%	93.3%	37.9%	96.4%
Cc1cc(Cl)ccc1Nc1nc(C(F)(F)F)ccc1C(=O)NCC(=O)N/N=C/c1c(Cl)cccc1Cl	73.4%	87.8%	86.4%	88.5%	35.4%			51.9%	77%
COc1c(O)cc2oc3cc(O)c(CC=C(C)C)c(O)c3c(=O)c2c1C/C=C(\C)CCC=C(C)C	24.4%	84.7%	72.6%	100%	81.4%	62%		77.1%	-39% (active)
O=C(/C=C/c1ccccc1Cl)c1ccc(O)cc1	96.8%	138%	63.3%	86%			80.5%	58.8%	97%
